# Measurements from PubChem BioAssay AID1259245 (Vanderbilt High Throughput Screening Facility, 2017).
# Hit rate of the full screen: of about 40,000 compounds, about 1,400 (3.5%) were called active.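 Rule for the calls: active = any of four per-well response measures lying three or more SD from its plate-wide compound average, in either direction; inactive = the rest, inconclusive results apart.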 Only a selection was taken, and actives are over-represented in it overall.
# Biological target: Voltage-dependent calcium channel gamma-2 subunit (Mus musculus) + Glutamate receptor 2 (Rattus norvegicus) (UniProt O88602+P19491)
# Assay: AMPAR-TARP gamma-2 complex positive or negative modulation – cell-based, membrane potential dye, primary screen (AID 1259245)
# Details: HEK293 GluA2+stargazin, membrane potential dye (FDSS), glutamate EC50, at 30 µM, hits were called plate by plate, in both directions; compound max-min signal: compound-alone response (agonism); glutamate slope, % of max: measured here: glutamate response slope, % max
# Sequence of Voltage-dependent calcium channel gamma-2 subunit (Mus musculus) + Glutamate receptor 2 (Rattus norvegicus) (O88602 whole entry, looked up): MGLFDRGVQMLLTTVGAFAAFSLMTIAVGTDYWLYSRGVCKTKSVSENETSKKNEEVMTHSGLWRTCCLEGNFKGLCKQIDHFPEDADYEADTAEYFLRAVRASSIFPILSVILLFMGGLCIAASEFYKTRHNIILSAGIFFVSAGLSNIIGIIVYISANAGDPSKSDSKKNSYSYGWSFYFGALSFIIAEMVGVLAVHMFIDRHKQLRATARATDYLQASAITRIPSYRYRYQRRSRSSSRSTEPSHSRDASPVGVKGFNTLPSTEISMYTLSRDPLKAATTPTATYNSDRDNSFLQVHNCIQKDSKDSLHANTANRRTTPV
# Sequence of Voltage-dependent calcium channel gamma-2 subunit (Mus musculus) + Glutamate receptor 2 (Rattus norvegicus) (P19491 whole entry, looked up): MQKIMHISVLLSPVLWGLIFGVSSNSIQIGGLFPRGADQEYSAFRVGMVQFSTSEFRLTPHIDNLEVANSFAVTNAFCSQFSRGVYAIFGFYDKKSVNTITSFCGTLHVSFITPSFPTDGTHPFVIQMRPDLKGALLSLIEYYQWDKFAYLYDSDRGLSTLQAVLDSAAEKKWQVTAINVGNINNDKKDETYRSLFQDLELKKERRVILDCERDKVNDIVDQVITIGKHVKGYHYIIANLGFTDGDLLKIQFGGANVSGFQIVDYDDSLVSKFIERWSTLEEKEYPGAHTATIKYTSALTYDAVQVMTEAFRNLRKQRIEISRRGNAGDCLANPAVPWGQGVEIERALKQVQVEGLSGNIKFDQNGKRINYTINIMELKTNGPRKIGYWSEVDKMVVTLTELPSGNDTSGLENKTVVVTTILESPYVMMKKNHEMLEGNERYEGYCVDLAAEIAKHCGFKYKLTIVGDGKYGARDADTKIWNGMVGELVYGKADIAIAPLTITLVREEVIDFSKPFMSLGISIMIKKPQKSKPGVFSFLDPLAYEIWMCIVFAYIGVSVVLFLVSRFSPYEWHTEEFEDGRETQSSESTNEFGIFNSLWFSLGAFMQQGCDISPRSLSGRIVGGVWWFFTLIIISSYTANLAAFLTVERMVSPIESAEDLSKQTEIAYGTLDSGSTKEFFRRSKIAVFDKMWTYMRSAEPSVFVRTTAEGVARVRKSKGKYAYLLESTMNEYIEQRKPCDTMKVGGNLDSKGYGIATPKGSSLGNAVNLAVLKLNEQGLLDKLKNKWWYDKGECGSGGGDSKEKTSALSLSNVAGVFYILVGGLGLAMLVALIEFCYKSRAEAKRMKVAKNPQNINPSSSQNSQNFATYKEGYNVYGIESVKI
SMILES,compound max-min signal,"glutamate response, % of max","glutamate slope, % of max"
CCOc1ccc(C(=O)Nc2sc3c(c2-c2nc4ccccc4s2)CCN(C)C3)cc1,0.114,34.3% (inactive),50.1%
CCOc1ccccc1Nc1nnc(Cc2ccc(OC)cc2)c(=O)[nH]1,0.0678,46% (inactive),67.9%
CC(C)c1cc(=O)n(CC(=O)Nc2ccc(S(=O)(=O)Nc3nccs3)cc2)cn1,0.0931,41.9% (inactive),61.5%
COc1cc(C(=O)Nc2nnc(-c3ccc(SC)cc3)o2)cc(OC)c1OC,0.0956,30.8% (inactive),51.3%
O=C(NCCn1ncc2c(N3CCOCC3)ncnc21)c1ccc2c(c1)OCO2,0.0657,28.9% (inactive),49.6%
Cc1ccc(-n2ncc3c(=O)n(CC(=O)N4CCOCC4)cnc32)cc1C,0.0678,29.7% (inactive),52.9%
CCn1ccnc1N1CCN(C(=O)CCS(=O)(=O)c2ccccc2)CC1,0.0601,11.8% (inactive),23.3%
CCc1ccc(S(=O)(=O)N2CCN(c3ccc(Nc4cccc(C)n4)nn3)CC2)cc1,0.366,22.6% (active),37.7%
CCSc1nnc(-c2ccc(C)cc2)n1-c1ccccc1,0.0317,0.366% (inactive),-1.02%
COc1ccc([N+](=O)[O-])cc1NC(=O)c1ccno1,0.13,15.2% (inactive),32.1%
O=C(CSCc1ccccc1)Nc1ccccc1F,0.0999,23.2% (inactive),36.5%
CC(=O)Nc1cccc(NC(=O)C(=O)NCC2CCN(Cc3ccco3)CC2)c1,0.0762,50.2% (inactive),68.9%
Cc1nc2ccccn2c1C(=O)NCC(O)(c1ccccc1)C(F)(F)F (centres undefined),0.141,14.1% (inactive),49.7%
CCCC(=O)N1CCN(c2ccc(Nc3cc(C)ccn3)nn2)CC1,0.194,23.7% (active),43.2%
COc1cc(OC)cc(C(=O)Nc2nnc(-c3cc(OC)c(OC)c(OC)c3)o2)c1,0.259,56.5% (active),83.8%
COc1cc(NC(=O)CSC2=NC3(CCCC3)N=C2c2ccccc2)cc(OC)c1,0.0812,57.8% (active),80.4%
CSc1ccccc1NC(=O)C(=O)NCC(O)(c1ccco1)C1CC1 (centres undefined),0.142,47.7% (inactive),61%
CCOC(=O)c1csc(NC(=O)Cn2cnc(C)cc2=O)n1,0.0863,36.3% (inactive),51.4%
COc1ccc(S(=O)(=O)NCC(c2cccn2C)N2CCOCC2)cc1OC (centres undefined),0.0786,34.5% (inactive),60.4%
Cn1cccc1C(CNC(=O)C(=O)Nc1ccccc1F)N1CCOCC1 (centres undefined),0.0712,30.1% (inactive),55%
O=C(COc1ccc(Cl)cc1)NCCOc1ccc2nnc(-c3cccc(F)c3)n2n1,0.0351,38.7% (inactive),69.7%
O=C(Nc1ccc([N+](=O)[O-])cc1Br)c1ccncc1,0.216,21.7% (active),38.8%
Cc1ccc(NC(=O)NCC(O)c2ccc(C(F)(F)F)cc2)cc1 (centres undefined),0.115,16.6% (inactive),47.8%
CCOC(=O)c1ccc(NC(=O)c2cccnc2)cc1,0.0638,27.5% (inactive),53.7%
Cc1cccc(C)c1NC(=O)Cn1c(=O)n(C(C)C)c(=O)c2nscc21,0.121,32.1% (active),45.8%

SMILES,compound max-min signal,"glutamate response, % of max","glutamate slope, % of max"
COc1cc(NS(=O)(=O)c2ccc(NC(=O)c3ccc(S(=O)(=O)N4CCOCC4)cc3)cc2)ncn1,0.0995,43.4% (inactive),72.4%
Cn1nc(NC(=O)/C=C\c2ccc3c(c2)OCO3)c2c1NC(=O)CC2c1ccco1 (centres undefined),0.119,38.8% (inactive),66.5%
CCSc1ccccc1C(=O)N1CCN(c2ccc(-c3ccccn3)nn2)CC1,0.198,34.1% (active),45%
O=C(CCc1ccccc1)NCCS(=O)(=O)N1CCN(Cc2ccccc2)CC1,0.0536,24.3% (inactive),47.7%
COc1ccc2sc(N(CC3CCCO3)C(=O)C3CCCC3)nc2c1 (centres undefined),0.117,20% (inactive),33.1%
CCc1nc2sc(C(c3ccc(F)c(F)c3)N3CCN(C(C)=O)CC3)c(O)n2n1 (centres undefined),0.111,52.6% (inactive),74.4%
CC(=O)N1CC(C(=O)Nc2cccc3nsnc23)C1,0.0775,30.1% (inactive),49.8%
Cc1c(C)n2c3c(=O)n(C/C=C/c4ccccc4)c(=O)n(C)c3nc2n1-c1ccccc1O,0.0773,13.8% (inactive),35.4%
COc1cc2nc(NC(=O)c3cc(C)no3)sc2cc1OC,0.204,26.9% (inactive),48.6%
COc1ccc(NC(=O)CSc2nccn(-c3cccc(F)c3)c2=O)cc1Cl,0.114,29.6% (inactive),46.8%
CN(C)S(=O)(=O)NCC#CCN1CCc2ccccc2C1,0.0659,38.5% (inactive),57.8%
Cc1cc(S(=O)(=O)NCCn2nc(-c3ccc(F)cc3)ccc2=O)ccc1F,0.0676,28.5% (inactive),55.6%
CCCC(CCC)C(=O)Nc1cc(C)nn1-c1nc2c(cnn2-c2cccc(Cl)c2)c(=O)[nH]1,0.134,34% (inactive),47.5%
Cn1nnc2c(N3CCN(C(=O)c4cc5ccccc5o4)CC3)ncnc21,0.0567,24.9% (inactive),41.7%
COc1cn(CC(=O)Nc2cccc(C)c2C)c(CN2CCOCC2)cc1=O,0.0306,11% (inactive),23.6%
Cc1ccc(CN2C(=O)NC3(CCN(C(=O)c4ccccc4F)CC3)C2=O)cc1,0.0483,11.7% (inactive),23.5%
COc1nn(C)cc1C(=O)NCCN1CCN(S(C)(=O)=O)CC1,0.0954,49.7% (inactive),63.9%
COc1ccc(Cl)cc1NC(=O)CC1C(=O)NCCN1C(=S)Nc1ccccc1 (centres undefined),0.205,26.6% (active),35.6%
CN(C)S(=O)(=O)c1ccc(C(=O)Nc2ccc3c(c2)N(C(=O)c2ccco2)CC3)cc1,0.176,45.9% (inactive),62.8%
O=C(Nc1cccc(N2CCCS2(=O)=O)c1)c1cccc(F)c1,0.0432,21.4% (inactive),45.7%
COCCCNc1nc2c(c(=O)n(C)c(=O)n2C)n1CC(O)COc1ccc(C)c(C)c1 (centres undefined),0.0698,46.2% (inactive),75.7%
COc1ccc2cc(CNc3ccccc3)c(=O)n(CC(=O)Nc3ccccc3OC)c2c1,0.0876,-1.71% (active),4.4%
Cc1ccc(C(=O)CSc2nccn(-c3ccc(Cl)cc3)c2=O)c(C)c1,0.0972,25.5% (inactive),43.4%
Cn1nnc2c(N(CCc3ccccc3)Cc3ccccc3)ncnc21,0.0947,34% (inactive),57.6%
COc1ccc(Cl)c2sc(N(CCCN3CCOCC3)C(=O)c3ccno3)nc12,0.17,19.9% (active),29.3%

SMILES,compound max-min signal,"glutamate response, % of max","glutamate slope, % of max"
CCOC(=O)c1ccc(-n2c(C)c(C)n3c4c(=O)n(CC)c(=O)n(C)c4nc23)cc1,0.126,48.1% (inactive),62.4%
COc1ccc(NC(=O)COc2ccccc2F)cc1N1CCCCC1=O,0.0429,20.8% (inactive),35.3%
O=C(Nc1ccc(S(=O)(=O)Nc2nccs2)cc1)c1csc(-c2cnccn2)n1,0.274,48.2% (active),85.9%
COC(=O)Cn1c(=O)c2c(nc3n(-c4ccccc4C)c(C)c(C)n23)n(C)c1=O,0.0754,36.6% (inactive),56.4%
COCCn1c(=NC(=O)c2cc(C)no2)sc2cc(SC)ccc21,0.152,31.8% (inactive),54.7%
CCOC(=O)c1cn(CC(=O)Nc2ccc(C)cc2Cl)c2nc(C)ccc2c1=O,0.132,31.9% (inactive),51%
CCCCN1CC(c2nc3ccccc3n2Cc2cc(C)ccc2C)CC1=O (centres undefined),0.12,83.9% (active),94.4%
CS(=O)(=O)N1CCCCC1C(=O)Nc1nc(-c2ccccn2)cs1 (centres undefined),0.116,43% (inactive),58.9%
COc1ccc(C(=O)N2CCc3cc(S(=O)(=O)NC4CCCC4)ccc32)cc1,0.109,49% (inactive),67.4%
O=C(Nc1cccc(N2CCCCC2=O)c1)c1cc([N+](=O)[O-])ccc1Cl,0.113,24.4% (inactive),52.2%
CCN1CC(c2nc3ccccc3n2Cc2ccc(Cl)cc2)CC1=O (centres undefined),0.0749,45% (inactive),70.4%
COc1cccc(CNC(=O)CSc2ccc(NC(=O)c3cccc(F)c3)nn2)c1,0.0911,24.2% (inactive),47.4%
CCOC(=O)N1CCN(/C=C(\C#N)C(=O)Nc2ccccc2)CC1,0.158,47.6% (inactive),78%
Cc1cc(N(C)C)nc(-n2cc([N+](=O)[O-])cn2)n1,0.178,35.4% (active),63.4%
O=C(NCCN1CCOC(c2ccccc2)C1)c1c(F)cccc1F (centres undefined),0.0396,14.5% (inactive),32.8%
CCc1ccccc1NC(=O)NCCOc1ccc2nnc(-c3cccc(F)c3)n2n1,0.131,41.1% (active),52.3%
O=C(NC(C(=O)O)C12CC3CC(CC(C3)C1)C2)c1cc([N+](=O)[O-])ccc1Cl (centres undefined),0.0736,35.4% (inactive),56.5%
O=C(Nn1cnc2c(cnn2-c2cccc(Cl)c2)c1=O)c1ccc(-c2ccccc2)cc1,0.0867,36% (inactive),64%
Cc1cc(C(=O)Nc2nc(-c3cccs3)cs2)on1,0.0444,13.4% (inactive),25.9%
Cc1cc(NC(=O)c2ccc3c(c2)OCO3)n(-c2nc3c(cnn3-c3cccc(Cl)c3)c(=O)[nH]2)n1,0.15,27.3% (active),36%
O=S(=O)(NCC#CCN1CCc2ccccc2C1)c1ccc(Br)cc1,0.0488,43.9% (inactive),66.2%
O=C(Nc1cccs1)N1CCC(c2nnc(-c3ccc(F)cc3)o2)CC1,0.0749,44.9% (inactive),64.6%
O=S(=O)(Cc1ccc(Cl)cc1)c1ccc(NCc2ccccc2)nn1,0.0863,49.2% (inactive),64.8%
